Reference: PubChem BioAssay (EPA / NIEHS)
Results filed as inconclusive are left out. Calls of active or inactive are those of the source. The calls were made as follows, unless noted: active = hit-call score of the fitted dose curve at least 0.9, where 1 is the maximum; inactive = score below 0.9.

Experiments:
[1] = CCTE_Shafer_MEA_dev_firing_rate_mean: CCTE's Neural Network Formation Assay for Mean Firing Rate, Shafer Lab (AID 2284031);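 also: curve fitted for loss of firing so AC50 reflects decreased mean firing rate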
Procedure, shortened: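 Extracellular spike frequency, AUC over DIV 5–12 recordings, in rat cortical neuron MEA cultures dosed from plating; loss direction vs DMSO.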

[2] = CCTE_Shafer_MEA_dev_per_burst_spike_percent: CCTE's Neural Network Formation Assay for Percent of Spikes in a Burst, Shafer Lab (AID 2284032);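 also: fitted as a decrease in burst spike percentage below DMSO baseline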
Procedure, shortened: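 Value is trapezoidal AUC over recordings on days 5, 7, 9 and 12 of the well-mean fraction of spikes falling in single-electrode bursts; rat cortical cultures exposed continuously from plating, treatment renewed DIV 5 and 9, fitted downward against DMSO.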

[3] = CCTE_Shafer_MEA_dev_active_electrodes_number: CCTE's Neural Network Formation Assay for Number of Active Electrodes, Shafer Lab (AID 2284040; active = hit-call score of the fitted dose curve at least 0.9, where 1 is the maximum;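 also: potency for loss of active electrodes versus DMSO so lower counts are hits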)
Procedure, shortened: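 Developing rat cortical networks on MEAs, exposed DIV 0–12. Value is the AUC of active-electrode counts (≥5 spikes/min) from days 5, 7, 9, 12, relative to DMSO.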

[4] = CCTE_Shafer_MEA_dev_burst_rate: CCTE's Neural Network Formation Assay for Burst Rate, Shafer Lab (AID 2284042);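 also: potency for loss of burst rate below DMSO control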
Procedure, shortened: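 Developmental network assay measuring how 12-day exposure of rat cortical neuron cultures alters bursting on extracellular MEA recordings. Values are AUC of well-mean burst rate across four recording days, relative to DMSO vehicle.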

[5] = CCTE_Shafer_MEA_dev_bursting_electrodes_number: CCTE's Neural Network Formation Assay for Number of Bursting Electrodes, Shafer Lab (AID 2284043; active = hit-call score of the fitted dose curve at least 0.9, where 1 is the maximum;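 also: potency is for loss of bursting electrodes relative to DMSO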)
Procedure, shortened: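 Number of electrodes reaching ≥1 burst every 2 min was recorded at DIV 5, 7, 9 and 12 and collapsed as trapezoidal area under the curve. Cultures were rat cortical neurons on MEA plates, dosed continuously from plating with medium and treatment refreshed on DIV 5 and 9.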

[6] = CCTE_Shafer_MEA_dev_per_burst_interspike_interval: CCTE's Neural Network Formation Assay for Burst Interspike Interval, Shafer Lab (AID 2284044);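 also: potency for a decrease of within-burst interspike interval below DMSO level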
Procedure, shortened: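 Neurons from rat cortex plated onto PEI-coated MEA wells with laminin […] at 1.5 x 10^5 cells/well, then treated from day 0. Media and compound fully replaced on DIV 5 and 9. Extracellular spontaneous firing recorded four times; interspike interval per burst summarised as AUC.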

[7] = CCTE_Shafer_MEA_dev_interburst_interval_mean: CCTE's Neural Network Formation Assay for Mean Interburst Interval, Shafer Lab (AID 2284046);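 also: well-mean interburst interval of bursting electrodes as AUC over four recording days; curve fitted for decrease in interburst interval relative to DMSO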
Procedure, shortened: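 Network formation assay in primary rat cortical cultures, exposed from DIV 0 to 12. Mean interburst interval per well, integrated as AUC over four recordings.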

[8] = CCTE_Shafer_MEA_dev_inter_network_spike_interval_mean: CCTE's Neural Network Formation Assay for Mean Inter-network Spike Interval, Shafer Lab (AID 2284047)
Procedure, shortened: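 Compound was given at plating to primary rat cortical neurons and renewed with full medium changes on DIV 5 and 9. Extracellular activity was recorded on days 5, 7, 9, 12; AUC values were fitted for loss relative to DMSO control.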

[9] = CCTE_Shafer_MEA_dev_network_spike_number: CCTE's Neural Network Formation Assay for Number of Network Spikes, Shafer Lab (AID 2284048);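 also: synchronized bursts across electrodes counted on days 5 7 9 12 and integrated as AUC; fit as a loss of signal meaning fewer network spikes than DMSO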
Procedure, shortened: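 Number of network spikes (coordinated firing across electrodes) recorded on days 5, 7, 9 and 12 and summarised as area under the curve. Rat cortical cultures on MEA, continuous compound exposure with full medium/treatment exchange at DIV 5 and 9.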

[10] = CCTE_Shafer_MEA_dev_network_spike_peak: CCTE's Neural Network Formation Assay for Mean Number of Electrodes in Network Spike, Shafer Lab (AID 2284049);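 also: fitted for loss of signal meaning fewer electrodes in network spikes than DMSO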
Procedure, shortened: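 Rat cortical primary culture, 1.5 x 10^5 cells/well, 48-well MEA (16 electrodes/well). Dosing day 0 through DIV 12, full media/compound exchange DIV 5, 9. AxIS adaptive spike detection; AUC over days 5/7/9/12; loss-of-signal vs DMSO.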

[11] = CCTE_Shafer_MEA_dev_network_spike_duration_std: CCTE's Neural Network Formation Assay for Standard Deviation of Network Spike Duration, Shafer Lab (AID 2284052);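 also: area under curve of spike duration SD across recording days 5 to 12; hits are decreases in network spike duration SD versus DMSO vehicle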
Procedure, shortened: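 Developing networks of rat cortical neurons were exposed over twelve days in vitro on 48-well MEA plates. Trapezoidal AUC of recordings (DIV 5–12) was analysed for signal loss relative to DMSO vehicle.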

[12] = CCTE_Shafer_MEA_dev_per_network_spike_spike_number_mean: CCTE's Neural Network Formation Assay for Mean Number of Spikes in a Network Spike, Shafer Lab (AID 2284053);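 also: fitted as decrease in spikes per network spike relative to DMSO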
Procedure, shortened: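 First, rat cortical cells (1.5 x 10^5/well) were seeded onto MEA wells; second, dosing began at plating and was refreshed on DIV 5 and 9; finally, network-spike spike counts across DIV 5–12 were summarized as AUC.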

[13] = CCTE_Shafer_MEA_dev_per_network_spike_spike_percent: CCTE's Neural Network Formation Assay for Percent of Spikes in a Network Spike, Shafer Lab (AID 2284054)
Procedure, shortened: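 Metric: fraction of spikes falling in a 0.05 s window at network-spike peaks. Recordings were made on days 5, 7, 9 and 12 and collapsed by trapezoidal AUC. Cultures were rat cortical neurons on MEA plates, dosed continuously from plating, re-dosed at media changes.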

[14] = CCTE_Shafer_MEA_dev_LDH: CCTE's Lactate Dehydrogenase Assay for Cytotoxicity in the Neural Network Formation Assay, Shafer Lab (AID 2284068; active = hit-call score of the fitted dose curve at least 0.9, where 1 is the maximum;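 also: exposure for twelve days from plating with re-dosing on DIV 5 and 9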)
Procedure, shortened: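 Developing rat cortical networks on MEA plates are exposed to compound for 12 days from plating. LDH activity is measured spectrophotometrically, with DMSO as baseline.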

[15] = CCTE_Shafer_MEA_dev_AB: CCTE's Alamar Blue Assay for Cytotoxicity in the Neural Network Formation Assay, Shafer Lab (AID 2284083; active = hit-call score of the fitted dose curve at least 0.9, where 1 is the maximum;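 also: resazurin reduction fluorescence as viability of cultured neurons; twelve days of exposure from plating with re-dosing on DIV 5 and 9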)
Procedure, shortened: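 Cytotoxicity companion to the developmental MEA: primary rat cortical neurons, 12-day exposure starting day 0, compound refreshed DIV 5 and 9; resazurin fluorescence, fitted against DMSO vehicle.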

[16] = UKN2_HCS_IMR90_neural_migration: University of Konstanz (UKN) Leist Lab Neural Crest Cell Migration Assay in human induced IMR90 Pluripotent Stem Cells (UKN2) (AID 2284204); settings: actives raise or lower the signal
Procedure, shortened: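 High-content imaging of calcein-AM and Hoechst stained cells quantifies migration into a stopper-defined gap after 24 h compound exposure. Neural crest cells from IMR90 iPSC migrated 24 h in EGF/FGF N2-S medium before dosing; DMSO baseline.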

[17] = IUF_NPC1b_proliferation_BrdU_72hr: Leibniz Research Institute for Environmental Medicine (IUF) 72-hour Neural Progenitor Cell Bromodeoxyuridine (BrdU) Proliferation Assay (NPC1b) (AID 2284207)
Procedure, shortened: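 Human fetal cortex-derived (GW 16-19) neural progenitor spheres, 0.25-0.35 mm, one per well in EGF/FGF proliferation medium, exposed to compound for 72 h at 37C, pH 7.2-7.6. BrdU incorporation over the final 16 h read by luminescence ELISA, relative to DMSO.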

[18] = IUF_NPC1a_proliferation_area_72hr: Leibniz Research Institute for Environmental Medicine (IUF) 72-hour Neural Progenitor Cell Proliferation Area Assay (NPC1a) (AID 2284208)
Procedure, shortened: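 Spheres of 0.3 mm are plated singly in growth-factor medium and exposed from day 0. After three days at 37C and 5% CO2, sphere area is measured by phase contrast imaging, with activity referenced to DMSO.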

[19] = IUF_NPC1_viability_72hr: Viability Assessment at 72 hours in the Leibniz Research Institute for Environmental Medicine (IUF) Neural Progenitor Cell Proliferation Assay (NPC1) (AID 2284209)
Procedure, shortened: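 Three-day continuous exposure of human neural progenitor spheres under EGF/FGF-driven proliferation; cell viability scored by alamar blue signal versus DMSO.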

[20] = CCTE_Mundy_HCI_Cortical_Synap_Neur_Matur_NeuriteSpotCountPerNeuriteLength: CCTE's Synaptogenesis and Neurite Maturation Assay in rat cortical cells for Neurite Spot Count per Neurite Length, Mundy Lab (AID 2284210)
Procedure, shortened: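 Synaptophysin spots per unit neurite length, measured by automated imaging of MAP2/synaptophysin/Hoechst-stained neurons. Cultures from rat cortex received chemical at DIV 7 with media change through DIV 12; glial growth arrested by AraC at DIV 5; DMSO baseline.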

[21] = CCTE_Mundy_HCI_Cortical_Synap_Neur_Matur_BPCount: CCTE's Synaptogenesis and Neurite Maturation Assay in rat cortical cells for Branch Point Count, Mundy Lab (AID 2284211)
Procedure, shortened: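 In this multiplexed morphology assay, cortical cells from rat receive chemicals at DIV 7 and are fixed at DIV 12, then immunostained and imaged; branch points are counted, with DMSO as baseline.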

[22] = CCTE_Mundy_HCI_Cortical_NOG_NeuriteCount: CCTE's Neurite Outgrowth Assay in rat cortical cells for Neurite Count, Mundy Lab (AID 2284212);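 also: cells fixed about two days after chemical exposure began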
Procedure, shortened: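 Rat cortical primary cells; compound added 2 h post-plating, 1/10 dilution of working solution. Anti-betaIII-tubulin/AF488 ICC; ArrayScan neurite count vs DMSO.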

Compound: C[C@@H]1CCO[C@H]2Cn3cc(C(=O)NCc4ccc(F)cc4F)c(=O)c(O)c3C(=O)N12
- AC50 [1]: 2570 nM (active)
- AC50 [2]: 1640 nM (active)
- AC50 [3]: 1460 nM (active)
- AC50 [4]: 1670 nM (active)
- AC50 [5]: 1650 nM (active)
- AC50 [6]: 1800 nM (active)
- AC50 [7]: 1740 nM (active)
- outcome [8]: inactive
- AC50 [9]: 1540 nM (active)
- AC50 [10]: 1110 nM (active)
- outcome [11]: inactive
- AC50 [12]: 983 nM (active)
- AC50 [13]: 691 nM (active)
- AC50 [14]: 1070 nM (active)
- AC50 [15]: 1800 nM (active)
- outcome [16]: inactive
- outcome [17]: inactive
- outcome [18]: inactive
- outcome [19]: inactive
- AC50 [20]: 7380 nM (active)
- AC50 [21]: 1140 nM (active)
- outcome [22]: inactive
